Where “and” joins values, the source holds several entries; their conditions need not be identical. Identical values can stand only once. Inconclusive results are not listed. Where a structure was tested more than once in an assay, its records may differ in their call. Calls of active or inactive are those of the source. Unless noted, calls follow the shape of the dose curve; as a rule, active = well fitted curve in the direction sought with a large enough effect in the repeat runs; inconclusive = weak or mixed curves; inactive = no such curve, though single readings can be large; an effect the other way counts as inactive or inconclusive.

Data on 27 molecules can be found in PubChem BioAssay (Tox21).

A short description of experiment [1]: qHTS assay for small molecule agonists of the p53 signaling pathway (AID 651631; calls by dose curve; also: nearly all actives have a fitted effect of over 15% in size; also: potency is read from the fitted curve at half-maximal effect). Summed up: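 HCT-116 cells carrying a beta-lactamase reporter under p53 response elements were dosed with compound for 16 h at 37 °C. LiveBLAzer B/G FRET substrate was then added for 2 h at room temperature, and fluorescence intensity was read to detect pathway agonism.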
Experiment [2] is described as follows: qHTS assay for small molecules that induce genotoxicity in human embryonic kidney cells expressing luciferase-tagged ATAD5 (AID 651632). Also: nearly all actives have a fitted effect of over 15% in size. The gist of the method:
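ATAD5-luc HEK293T, 2,000 cells/well; cpd or DMSO pin-transferred; 16 hr, 37C/5% CO2; Amplite 30 min RT; luminescence.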
In general terms: Quantitative high-throughput screening tests each substance at several concentrations.

Experiment [3] is described as follows: qHTS assay for small molecule agonists of the p53 signaling pathway - cell viability (AID 651633; calls by dose curve; also: nearly all actives have a fitted effect of over 30% in size; also: potency is read from the fitted curve at half-maximal effect). The gist of the method: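 p53RE-bla cells were treated with compound for 16 hours at 37 C. Cytotoxicity was then measured as CellTiter-Glo luminescence after 30 min at room temperature.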
Experiment [4] in a line: qHTS assay for small molecule disruptors of the mitochondrial membrane potential - cell viability (AID 720634; calls by dose curve;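 also: human HepG2 liver cancer cells; series mostly up to about 83 µM; nearly all actives have a fitted effect of over 20% in size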). The gist of the method:
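Cells: HepG2, 2,000/well, attached overnight. Compound 1 hr, 37 C/5% CO2. +m-MPI dye, +CellTiter-Glo 30 min RT. Readout: luminescence (ATP).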

The nature of experiment [5]: qHTS assay for small molecule disruptors of the mitochondrial membrane potential (AID 720635). Also: potency is read from the fitted curve at half-maximal effect. Summed up:
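HepG2 cells exposed to compound 1 hr at 37C, then Mito-MPS dye 30 min. Ratio read of aggregate (540/590 nm) versus monomer (490/535 nm) fluorescence.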

A short description of experiment [6]: qHTS assay to test for compound auto fluorescence at 590 nm (red) in HepG2 cells (AID 720674). The gist of the method:
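Fluorescence at 590 nm emission following 540 nm excitation was recorded from HepG2 wells one hour after compound transfer, with DMSO-only wells as vehicle and Rose Bengal sodium equivalency as the scale.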

Experiment [7] in a line: qHTS assay to test for compound auto fluorescence at 535 nm (green) in HepG2 cells (AID 720675).
Experiment [8] can be described thus: qHTS assay to test for compound auto fluorescence at 460 nm (blue) in HEK293 cells (AID 720678). Summed up:
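Measured: blue fluorescence (Ex 405/Em 460 nm) of compound-treated HEK293 cells, incubated overnight at 37C with 5% CO2 and scaled to triamterene equivalents.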

Experiment [9] can be described thus: qHTS assay to test for compound auto fluorescence at 590 nm (red) in HEK293 cells (AID 720679). Summed up:
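Using HEK293 cells at 2,000 per well, the screen added 23 nL of each compound after cell attachment and incubated overnight (37C, 5% CO2). The plate reader then captured red-label fluorescence, Ex/Em 540/590nm.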

Experiment [10] in a line: qHTS assay for small molecules that induce genotoxicity in human embryonic kidney cells expressing luciferase-tagged ATAD5 - cell viability (AID 651634; calls by dose curve; also: nearly all actives have a fitted effect of over 25% in size). Summed up: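 Fluorescence from CellTiter-Fluor, reporting protease activity within live cells, served as the viability read-out. HEK293T cells carrying luciferase-tagged ATAD5 had been treated with compound for 15.5 hr at 37C.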

As to `CCCCCCCCCCCCCC(=O)O`, the Potency entry in experiment [1], in experiment [2], in [3], in experiment [4], in experiment [5] and in experiment [8] was “inactive” in each case. Further, the molecule was called inactive in [6], in experiment [7] and in experiment [9].
`CC(=O)Nc1ccc(CC(=O)O)cc1`: the Potency entry in experiment [1], in [2], in experiment [3], in [10], in experiment [4] and in experiment [5] was “inactive” in each case. The Potency result in [8] is “inactive”. Further, the molecule was called inactive in [7] and in experiment [9].
On to `Cc1cc(C)cc(O)c1`, for which the Potency result in experiment [1], in experiment [2], in [3], in [10], in [4] and in [5] was “inactive” each time. The Potency entry in experiment [8] was “inactive”. Besides, the outcome in experiment [7] and in [9] was inactive.
For the molecule `CC(=O)OC/C=C(\C)CCC=C(C)C`, the Potency result in experiment [1], in experiment [2], in experiment [3], in experiment [10], in experiment [4] and in experiment [8] was “inactive” in each case. Besides, the outcome in experiment [7] and in experiment [9] was inactive.
For the molecule `CC(=O)OCc1ccc2c(c1)OCO2`, the Potency result in experiment [1], in [2], in experiment [3], in experiment [10], in experiment [4] and in experiment [5] was “inactive” in each case. The Potency entry in experiment [8] is “inactive”. Besides, the result in experiment [6], in experiment [7] and in [9] was inactive.
For `CCCCCCCC(=O)O`, the Potency result in experiment [1], in [2], in [3], in [4], in experiment [5] and in experiment [8] was “inactive” in each case. For the same molecule, the call in experiment [6], in [7] and in [9] was inactive.
Turning to `COc1ccc2cc3[n+](cc2c1OC)CCc1cc2c(cc1-3)OCO2`, the Potency in experiment [1] is 61.6 µM (active); in experiment [3], “inactive and 30.9 µM (active)”; in [5], 1.68 µM (active) and 870 nM (active). In addition, the Potency result in [2], in experiment [4] and in experiment [8] was “inactive” in each case. Further, the result in experiment [6], in [7] and in experiment [9] was inactive.
Regarding `CC1(C)C(=O)N(Cl)C(=O)N1Cl`, the Potency result in experiment [1], in [2], in experiment [3], in [10], in experiment [4] and in experiment [5] was “inactive” in each case. In addition, in [8], the Potency entry is “inactive”. Moreover, the call in experiment [6], in experiment [7] and in experiment [9] was inactive.
With `Cc1ccc(C(C)C)cc1`, the Potency result in experiment [1], in [2], in [3], in experiment [10], in experiment [4] and in [5] was “inactive” throughout. In addition, the Potency result in experiment [8] is “inactive”. Also, the outcome in [6], in experiment [7] and in [9] was inactive.
Take `CCCCC(CC)COC(=O)c1ccc(C(=O)OCC(CC)CCCC)cc1` (centres undefined): the Potency entry in [1], in [2], in experiment [3], in experiment [10], in [4] and in experiment [5] was “inactive” each time. Also, the Potency entry in experiment [8] was “inactive”. For the same molecule, the molecule was called inactive in experiment [7] and in [9].
As for `CC(C)(C)NC[C@H](O)COc1nsnc1N1CCOCC1`, the Potency result in [1], in experiment [2], in experiment [3], in [4], in [5] and in [8] was “inactive” each time. The molecule was called inactive in [6], in [7] and in experiment [9].
In the case of `CC(=O)CC(=O)N(C)C`, the Potency entry in experiment [1], in experiment [2], in experiment [3], in experiment [10], in experiment [4] and in experiment [5] was “inactive” each time. Moreover, in experiment [8], the Potency entry was “inactive”. Also, the molecule was called inactive in [6], in experiment [7] and in [9].
On to `OB(O)O`, for which the Potency entry in experiment [1], in [2], in [10], in [4], in [5] and in experiment [8] was “inactive” each time. For the same molecule, the call in [7] and in experiment [9] was inactive.
`Cc1ccccc1C=O`: the Potency result in [1], in experiment [2], in [3], in experiment [4], in experiment [5] and in [8] was “inactive” each time. The molecule was called inactive in experiment [7] and in experiment [9].
With `Cc1cc(C)c(O)c(C)c1`, the Potency entry in [1], in experiment [2], in [3], in experiment [4], in experiment [5] and in experiment [8] was “inactive” each time. The outcome in [6], in experiment [7] and in experiment [9] was inactive.
`Nc1cccc(C(F)(F)F)c1`: the Potency entry in experiment [1], in experiment [2], in [3], in experiment [4], in experiment [5] and in experiment [8] was “inactive” in each case. The result in experiment [6], in [7] and in experiment [9] was inactive.
For `N[C@@H](Cc1cc(I)c(Oc2ccc(O)c(I)c2)c(I)c1)C(=O)O`, the Potency entry in experiment [1], in [2], in experiment [10], in [4] and in experiment [8] was “inactive” each time. Besides, the Potency in experiment [5] is 23.7 µM (active). Also, the outcome in [6], in experiment [7] and in experiment [9] was inactive.
Consider `COC(=O)OC`, for which the Potency result in experiment [1], in experiment [2], in experiment [3], in experiment [4], in [5] and in [8] was “inactive” each time. The result in [7] and in experiment [9] was inactive.
With `CCCCCC(C)=O`, the Potency entry in [1], in [2], in [10], in experiment [4], in [5] and in experiment [8] was “inactive” in each case. Also, the outcome in [6], in experiment [7] and in experiment [9] was inactive.
Turning to `CC(O)CNCC(C)O` (centres undefined), the Potency entry in experiment [1], in experiment [2], in [10], in experiment [4], in experiment [5] and in experiment [8] was “inactive” throughout. For the same molecule, the molecule was called inactive in experiment [6], in experiment [7] and in [9].
Regarding `CCCCC(=O)O`, the Potency entry in experiment [1], in experiment [2], in experiment [3], in [4], in experiment [5] and in experiment [8] was “inactive” throughout. The molecule was classed as inactive in experiment [6], in experiment [7] and in experiment [9].
On to `Oc1ccc(Cc2ccccc2O)cc1`, for which the Potency result in experiment [1], in experiment [2], in experiment [10], in experiment [4] and in experiment [8] was “inactive” each time. For the same molecule, the Potency in experiment [5] was 11 µM (active) and 27.3 µM (active). Moreover, the outcome in experiment [6], in experiment [7] and in experiment [9] was inactive.
`OCc1ccc(Cl)cc1Cl`: the Potency entry in experiment [1], in experiment [2], in [3], in experiment [4], in experiment [5] and in experiment [8] was “inactive” in each case. The molecule was classed as inactive in experiment [7] and in experiment [9].
With `Brc1ccc(Oc2ccc(Br)cc2)cc1`, the Potency result in experiment [1], in experiment [2], in experiment [3], in experiment [4] and in [8] was “inactive” each time. For the same molecule, the Potency in experiment [5] is 21.7 µM (active) and 27.3 µM (active). The call in experiment [7] and in [9] was inactive.
In the case of `O=C(O)Cc1c[nH]c2ccccc12`, the Potency result in experiment [1], in experiment [2], in experiment [10], in [4], in experiment [5] and in experiment [8] was “inactive” in each case. Moreover, the call in [7] and in experiment [9] was inactive.
Regarding `Cc1ccc(C)c(S(=O)(=O)O)c1`, the Potency result in [1], in [2], in experiment [10], in experiment [4], in [5] and in [8] was “inactive” throughout. The outcome in experiment [6], in [7] and in [9] was inactive.
Consider `CC(=O)c1nccs1`, for which the Potency result in experiment [1], in [2], in experiment [3], in [4], in [5] and in experiment [8] was “inactive” in each case. The result in experiment [7] and in experiment [9] was inactive.
